Experiment [1] can be described thus: qHTS assay to identify small molecule agonists of the hypoxia (HIF-1) signaling pathway - cell viability counter screen (AID 1224844; calls by dose curve; also: nearly all actives have a fitted effect of over 50% in size). The gist of the method: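 CellTiter-Glo luminescence read-out, 30 min RT, taken in the same wells as the beta-lactamase HRE reporter assay; HRE-bla ME-180 cells, 0.5% dialyzed FBS, 17 hr compound treatment at 37C, 5% CO2.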
The nature of experiment [2]: qHTS assay to identify small molecule agonists of H2AX (AID 1224845; active = well fitted activation curve with a large enough effect in the signal ratio in the repeat runs, not every such curve was filed as active; the % refers to the signal ratio). The procedure, abridged: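 Wild-type CHO-K1 cells plated overnight, then exposed 3 hr at 37C to compounds at 15 concentrations (0.76% DMSO). Lysed, then HTRF anti-pH2AX(S139)-cryptate/anti-H2AX-d2 detection after 24 hr at room temperature; emissions 665 and 620 nm.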
Experiment [3] can be described thus: qHTS assay to identify small molecule agonists of the hypoxia (HIF-1) signaling pathway (AID 1224846; active = well fitted activation curve with a large enough effect in the signal ratio in the repeat runs, not every such curve was filed as active; the % refers to the signal ratio). The procedure, abridged: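 Beta-lactamase FRET read-out (CCF4-AM substrate) from ME-180 cells carrying an HRE-driven bla reporter, after 17 hrs compound exposure at 37C/5% CO2. Cells were seeded at 2,000 per well in 0.5% dialyzed FBS medium and preincubated 5 hrs.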

Experiment [4] can be described thus: qHTS assay to identify small molecule agonists of H2AX - cell viability counter screen (AID 1224847; calls by dose curve; also: top concentration of the series differs between compounds; nearly all actives have a fitted effect of over 30% in size). The gist of the method:
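After overnight plating of 1000 CHO-K1 cells per well, a 15-concentration compound series was applied for 3 hr at 37C. Luminescence from CellTiter-Glo, read following 30 min at room temperature, reflected cell viability.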

Experiment [5] can be described thus: qHTS RealTime-Glo MT Cell Viability Assay in HEK293 cells - 32 hour (AID 1224868). Also: nearly all actives have a fitted effect of over 50% in size. Also: potency is read from the fitted curve at half-maximal effect. The procedure, abridged: (§1)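 HEK293 cells seeded with NanoLuc/prosubstrate reagent, rested 5 h at 37 C, then dosed and kept at 37 C up to 40 h. Nonlytic real-time luminescence from viable cells read at 0, 8, 16, 24, 32 and 40 h.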
Experiment [6] can be described thus: A CellTox Green Cytotoxicity Assay to monitor cytotoxicity in HEK293 cells - 0 hour (AID 1224869). Also: nearly all actives have a fitted effect of over 50% in size. The procedure, abridged:
(§2)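 Read-out: fluorescence of a cell-impermeant cyanine dye staining DNA of dead cells, proportional to cytotoxicity. HEK293, 600 cells/well with reagent, compound (23 nL DMSO) added after 5 h; reads at 0, 8, 16, 24, 32, 40 h.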

Experiment [7] can be described thus: qHTS RealTime-Glo MT Cell Viability Assay in HepG2 cells - 40 hour (AID 1224870). Also: nearly all actives have a fitted effect of over 50% in size. The procedure, abridged: (§3)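 HepG2 cells mixed with RealTime-Glo MT reagents (NanoLuc plus cell-permeant prosubstrate) were seeded at 600 cells/well, incubated 5 h at 37 C/5% CO2, then pinned with compounds in DMSO; nonlytic luminescence tracked viability during 40 h treatment.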

Experiment [8] is described as follows: A CellTox Green Cytotoxicity Assay to monitor cytotoxicity in HEK293 cells - 40 hour (AID 1224871). Also: nearly all actives have a fitted effect of over 45% in size. The gist of the method:
as §2

Experiment [9] is described as follows: qHTS RealTime-Glo MT Cell Viability Assay in HEK293 cells - 16 hour (AID 1224872). Also: nearly all actives have a fitted effect of over 50% in size. Also: potency is read from the fitted curve at half-maximal effect. The procedure, abridged:
as §1

Experiment [10] is described as follows: qHTS RealTime-Glo MT Cell Viability Assay in HepG2 cells - 8 hour (AID 1224873). Also: nearly all actives have a fitted effect of over 55% in size. Also: potency is read from the fitted curve at half-maximal effect. The procedure, abridged:
as §3

Experiment [11] can be described thus: qHTS RealTime-Glo MT Cell Viability Assay in HEK293 cells - 40 hour (AID 1224874). Also: nearly all actives have a fitted effect of over 50% in size. Also: potency is read from the fitted curve at half-maximal effect. To be noted: RealTime-Glo luminescence; max response: stronger effect = lower value. The procedure, abridged: (§4)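 Luminescence readout at each listed time point; HEK293, 600 cells/well, RealTime-Glo MT reagent added with cells; compounds pinned (23 nL in DMSO) after 5 h at 37 C; continuous culture at 37 C.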

The nature of experiment [12]: A CellTox Green Cytotoxicity Assay to monitor cytotoxicity in HEK293 cells - 24 hour (AID 1224875). Also: nearly all actives have a fitted effect of over 45% in size. The procedure, abridged:
as §2

Experiment [13] in a line: A CellTox Green Cytotoxicity Assay to monitor cytotoxicity in HepG2 cells - 16 hour (AID 1224876). Also: nearly all actives have a fitted effect of over 45% in size. The gist of the method: (§5)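 HepG2, 600 cells/well premixed w/ CellTox Green; 5 h settle, 37 C/5% CO2; pintool cpd add (DMSO); 37 C, 40 h; fluorescence read at 0, 8, 16, 24, 32, 40 h.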
Experiment [14] in a line: A CellTox Green Cytotoxicity Assay to monitor cytotoxicity in HepG2 cells - 24 hour (AID 1224878). Also: nearly all actives have a fitted effect of over 45% in size. The procedure, abridged: as §5
Experiment [15] is described as follows: qHTS RealTime-Glo MT Cell Viability Assay in HepG2 cells - 24 hour (AID 1224867). Also: nearly all actives have a fitted effect of over 50% in size. The procedure, abridged:
(§6)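 HepG2 cells (600/well) were dispensed with RealTime-Glo reagents, incubated 5 h at 37 °C, then treated with compounds in DMSO for up to 40 h. Nonlytic NanoLuc luminescence reflecting viable cells was read at each stated time point.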

Experiment [16] is described as follows: qHTS RealTime-Glo MT Cell Viability Assay in HepG2 cells - 32 hour (AID 1224877). Also: nearly all actives have a fitted effect of over 55% in size. The gist of the method: as §6
A short description of experiment [17]: A CellTox Green Cytotoxicity Assay to monitor cytotoxicity in HepG2 cells - 40 hour (AID 1224879). Also: nearly all actives have a fitted effect of over 40% in size. The procedure, abridged: as §5
A short description of experiment [18]: qHTS RealTime-Glo MT Cell Viability Assay in HEK293 cells - 0 hour (AID 1224880). The gist of the method:
as §4

Experiment [19] can be described thus: qHTS assay to identify small molecule agonists of the estrogen related receptor (ERR) signaling pathway from Tox21 library (AID 1224849; calls by dose curve; also: nearly all actives have a fitted effect of over 15% in size). To be noted: ERR reporter cell line, ONE-Glo luciferase, 18 h; at 92.4 µM (top of the series) unless noted. The procedure, abridged: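 Luminescence readout (ONE-Glo, 30 min RT) after 18 h compound exposure at 37 C of NTP-supplied ERR reporter cells; cells were plated 6 h before compound addition by pin tool.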

Structures are written as SMILES. Values without a mark were called inactive. Records with an inconclusive call do not appear. The source made the active and inactive calls. Unless noted, calls follow the shape of the dose curve; as a rule, active = well fitted curve in the direction sought with a large enough effect in the repeat runs; inconclusive = weak or mixed curves; inactive = no such curve, though single readings can be large; an effect the other way counts as inactive or inconclusive.
% is scaled to controls: 0 for no effect and ±100 for the full control effect.

For `COc1ccc(Cc2nccc3cc(OC)c(OC)cc23)cc1OC`, the Potency result in experiment [1], in experiment [2], in experiment [3], in [4], in experiment [6] and in [7] was “inactive” in each case. Besides, the Potency result in [8], in experiment [12], in [13] and in [14] was “inactive” each time. For the same molecule, the Potency in [5] was 5.35 µM (active); in [9] it was 4.77 µM (active); in experiment [10], 10.7 µM (active); in experiment [11], 5.35 µM (active).
Take `NC1CCC(CC2CCC(N)CC2)CC1` (stereo not drawn): the Potency result in experiment [1], in experiment [2], in experiment [3], in [4], in experiment [15] and in experiment [6] was “inactive” in each case. The Potency result in experiment [7], in experiment [8], in experiment [9], in [10], in experiment [12] and in experiment [13] was “inactive” each time. Moreover, the Potency result in experiment [16], in [14], in [17] and in experiment [18] was “inactive” each time.
For the molecule `CCC1COC(Cn2cncn2)(c2ccc(Cl)cc2Cl)O1` (stereo not drawn), the Potency result in [1], in experiment [2], in experiment [3], in experiment [15], in experiment [6] and in experiment [7] was “inactive” in each case. For the same molecule, the Potency entry in experiment [8], in [10], in experiment [12], in experiment [13], in experiment [16] and in experiment [14] was “inactive” each time. Also, the Potency result in [18] was “inactive”. The activity change, positive = activation in experiment [19] was -57.5%.
Turning to `CNN`, the Potency result in experiment [1], in experiment [2], in [3], in experiment [4], in experiment [15] and in [5] was “inactive” throughout. For the same molecule, the Potency entry in experiment [6], in experiment [7], in experiment [8], in experiment [9], in experiment [10] and in [12] was “inactive” in each case. For the same molecule, the Potency result in experiment [16], in [14], in experiment [17] and in experiment [18] was “inactive” throughout. Moreover, in [11], the max response is 9.14%.
Turning to `[Cl-].[Cl-].[Sn+2]`, the Potency result in experiment [1], in experiment [2], in [3], in experiment [4], in experiment [15] and in experiment [6] was “inactive” each time. Besides, the Potency entry in experiment [7], in [8], in experiment [9], in [10], in experiment [12] and in experiment [13] was “inactive” throughout. Further, the Potency entry in [16], in experiment [14], in [17] and in [18] was “inactive” each time.
As for `CC(Cc1ccccc1)N(C)Cc1ccco1` (stereo not drawn), the Potency entry in experiment [1], in experiment [2], in [3], in experiment [4], in experiment [15] and in [5] was “inactive” each time. The Potency result in experiment [6], in experiment [7], in experiment [8], in experiment [9], in experiment [10] and in experiment [12] was “inactive” each time. Further, the Potency entry in experiment [13], in [16], in experiment [14], in experiment [17] and in experiment [18] was “inactive” throughout. Further, the max response in experiment [11] is 0.354%.
Consider `CCCN`, for which the Potency entry in experiment [1], in experiment [2], in experiment [3], in experiment [4], in experiment [15] and in [5] was “inactive” each time. In addition, the Potency entry in experiment [6], in experiment [7], in experiment [8], in experiment [9], in experiment [10] and in [12] was “inactive” throughout. Besides, the Potency entry in [13], in experiment [16], in [14], in experiment [17] and in experiment [18] was “inactive” each time. Besides, in [11], the max response is -0.242%.

The values are drawn from PubChem BioAssay (Tox21).
